Unmarked numbers belong to inactive results. Inconclusive results are not listed. Activity calls are given as the source filed them. Unless noted, the call rests on the fitted dose curve.
Test system: not listed separately
Experiment: qHTS assay to identify small molecule antagonists of the estrogen receptor beta (ER-beta) signaling pathway - cell viability counter screen (AID 1259382; active means well fitted cell-killing curve with a large enough effect in the repeat runs; further: nearly all actives have a fitted effect of over 55% in size; further: potency means the concentration at half of the fitted maximal effect;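 on activity change, negative = cytotoxicity: HEK293T cells carrying ER-beta-UAS-bla reporter stimulated with estradiol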)
Conditions: ER-beta-UAS-bla HEK293T viability, CellTiter-Glo luminescence, 16 h; series mostly up to 92.4 µM; activity change, negative = cytotoxicity: at the top concentration
Procedure, shortened: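 Following a 6 hr plating period, HEK293T cells carrying a UAS-driven beta-lactamase reporter under ER-beta control received compounds and 1nM E2 (final). After 16 hr at 37C and 2 hr substrate loading, CellTiter-Glo luminescence indicated viability.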
On the % scale 0 is the no-effect control and ±100 the full control effect.

| Structure (SMILES) | activity change, negative = cytotoxicity | Potency |
| --- | --- | --- |
| C#Cc1cccc(Nc2ncnc3cc(OCCOC)c(OCCOC)cc23)c1 | -25.5% [at 42.5 µM] |  |
| CCCCCCOC(=O)NC(=N)c1ccc(NCc2nc3cc(C(=O)N(CCC(=O)OCC)c4ccccn4)ccc3n2C)cc1 |  | 11.9 µM (active) |
| CCOc1ccc(N)c([N+](=O)[O-])c1 | 0.361% |  |
| O=C(O)c1nc(Cl)c(Cl)c(Cl)c1Cl | -3.9% |  |
| CC1=CC[C@H](C(C)C)C=C1 | -19.5% |  |
| CCOC(=O)NCCOc1ccc(Oc2ccccc2)cc1 | -2.92% |  |
| C[C@H]1C[C@H]2[C@@H]3CCC4=CC(=O)C=C[C@]4(C)[C@@]3(Cl)[C@@H](O)C[C@]2(C)[C@@]1(O)C(=O)CO | -17.5% [at 42.5 µM] |  |
| CC(=O)[O][Al][O]C(C)=O | 4.09% |  |
| CCN(CC)CCOC(=O)C(Cc1cccc2ccccc12)CC1CCCO1 (stereo not given) | -16.7% [at 42.5 µM] |  |
| CC[N+]1(CC)CCC(=C(c2ccccc2)c2ccccc2)C1C (stereo not given) | 1.34% [at 42.5 µM] |  |
| CNCCCN1c2ccccc2CCc2ccccc21 |  | 23.7 µM (active) |
| CN(C)CCCN1c2ccccc2Sc2ccccc21 |  | 26.6 µM (active) |
| CCN(CC)CCNc1ccc(CNC=O)c2sc3ccc(OC)cc3c(=O)c12 |  | 8.63 µM (active) |
| CC(C)C[C@H]1C(=O)N2CCC[C@H]2[C@]2(O)O[C@](NC(=O)[C@@H]3C=C4c5cccc6[nH]c(Br)c(c56)C[C@H]4N(C)C3)(C(C)C)C(=O)N12 | -0.156% [at 42.5 µM] |  |

Biological target: Estrogen receptor (Homo sapiens) (UniProt P03372)
Experiment: qHTS assay to identify small molecule agonists of the estrogen receptor alpha (ER-alpha) signaling pathway in the presence of an antagonist (AID 1259383); further: top concentration of the series differs between compounds; nearly all actives have a fitted effect of over 15% in size
Conditions: VM7Luc4E2 cells, ERE-luciferase, +ICI-182,780, 22 h; series mostly up to 42.5 µM; activation: at the top concentration
Procedure, shortened: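 Cells are hormone-deprived for 5 days (charcoal-stripped FBS, no phenol red), plated for 24hr, spiked with 10.0nM ICI-182,780, then dosed at 15 concentrations. After 22hr at 37C, ONE-Glo luminescence reports ERE-luciferase activity.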

Chain of Estrogen receptor (Homo sapiens) (P03372 whole entry, looked up): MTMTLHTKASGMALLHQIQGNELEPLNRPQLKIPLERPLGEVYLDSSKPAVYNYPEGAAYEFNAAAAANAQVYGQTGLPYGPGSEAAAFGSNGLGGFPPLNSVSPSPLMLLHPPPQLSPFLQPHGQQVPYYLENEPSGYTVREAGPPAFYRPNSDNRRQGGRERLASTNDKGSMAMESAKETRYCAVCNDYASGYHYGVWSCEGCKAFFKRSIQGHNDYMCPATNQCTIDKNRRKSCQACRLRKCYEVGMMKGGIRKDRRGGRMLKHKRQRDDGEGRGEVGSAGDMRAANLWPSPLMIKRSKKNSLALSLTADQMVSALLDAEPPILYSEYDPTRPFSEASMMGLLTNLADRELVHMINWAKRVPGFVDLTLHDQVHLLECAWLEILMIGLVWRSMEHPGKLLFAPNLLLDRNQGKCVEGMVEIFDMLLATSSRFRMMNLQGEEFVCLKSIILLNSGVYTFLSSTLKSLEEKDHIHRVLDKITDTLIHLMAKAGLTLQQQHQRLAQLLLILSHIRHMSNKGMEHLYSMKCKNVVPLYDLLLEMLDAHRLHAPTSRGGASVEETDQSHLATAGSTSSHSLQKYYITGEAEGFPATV

| Structure (SMILES) | activation | Potency |
| --- | --- | --- |
| COc1ccc(S(=O)(=O)N2C(=O)[C@@](c3ccccc3OC)(N3C[C@H](O)C[C@H]3C(=O)N(C)C)c3cc(Cl)ccc32)c(OC)c1 | -0.131% [at 92.4 µM] |  |
| O=C(O)C1(C(=O)Nc2ccc(Cl)cc2Cl)CC1 | 6.83% [at 92.4 µM] |  |
| C#Cc1cccc(Nc2ncnc3cc(OCCOC)c(OCCOC)cc23)c1 | 0.458% |  |
| ClCCOCCOCCCl | -1.01% [at 92.4 µM] |  |
| O=C(O)c1ccco1 | 1.8% [at 92.4 µM] |  |
| C=CC(=O)OCCOCCOCCOCCOC(=O)C=C |  | inactive |
| CCCCCCOC(=O)NC(=N)c1ccc(NCc2nc3cc(C(=O)N(CCC(=O)OCC)c4ccccn4)ccc3n2C)cc1 | 0.779% |  |
| Cc1oc2c(NC(=O)c3c(Cl)cccc3Cl)cccc2c1C(C)(C)O | 0.0996% [at 92.4 µM] |  |
| CCOc1ccc(N)c([N+](=O)[O-])c1 | 1.24% [at 92.4 µM] |  |
| CC1=CC[C@H](C(C)C)C=C1 | -1.04% [at 92.4 µM] |  |
| CC1=CC=C(C(C)C)CC1 | 0.279% [at 92.4 µM] |  |
| C=C1C(=C/C=C2\CCC[C@]3(C)[C@@H]([C@H](C)/C=C/[C@@H](O)C4CC4)CC[C@@H]23)C[C@@H](O)C[C@@H]1O | 0.28% |  |
| Cc1cccc(C)c1OCC(=O)N[C@@H](Cc1ccccc1)[C@@H](O)C[C@H](Cc1ccccc1)NC(=O)[C@H](C(C)C)N1CCCNC1=O | 0.938% |  |
| CCCCC/C=C\C/C=C\CCCCCCCC(=O)NC(C)c1ccccc1 (stereo not given) | 0.493% |  |
| CCOC(=O)NCCOc1ccc(Oc2ccccc2)cc1 | 0.0845% [at 92.4 µM] |  |
| C[C@H]1C[C@H]2[C@@H]3CCC4=CC(=O)C=C[C@]4(C)[C@@]3(Cl)[C@@H](O)C[C@]2(C)[C@@]1(O)C(=O)CO | 0.294% |  |
| O=C(Nc1ccc(S(=O)(=O)N2CCOCC2)cc1)c1cc(Cl)ccc1NS(=O)(=O)c1ccc(Cl)s1 | -0.998% |  |
| CC1CCC(=O)C1=O (stereo not given) | -2.17% [at 92.4 µM] |  |
| CNCCCN1c2ccccc2CCc2ccccc21 | -1.91% |  |
| O=C(OCCCCCCOC(=O)c1ccccc1)c1ccccc1 | 3.78% [at 92.4 µM] |  |
| CCN(CC)CCNc1ccc(CNC=O)c2sc3ccc(OC)cc3c(=O)c12 | -0.0267% [at 92.4 µM] |  |

— PubChem BioAssay (Tox21)
